The text below walks through data of PubChem BioAssay (NCATS).

Molecules are shown by their SMILES. Results filed as inconclusive are left out. Calls of active or inactive are those of the source. The call rests on the fitted dose curve; in most records, active means well fitted inhibition curve with a large enough effect; inconclusive means small, poorly fitted or top-dose-only effect; inactive means flat fitted curve, though single readings scatter.

Common to all, as to test: qHTS profiling for inhibitors of Plasmodium falciparum proliferation (AID 504749); further: nearly all actives have a fitted effect of over 60% in size
Common to all, as to settings: P. falciparum in erythrocytes, SYBR Green DNA, 72 h; series mostly up to 12.8 µM

One assay deals with AA1029. In a few lines:
(§1)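 P. falciparum-infected erythrocytes (0.3% parasitemia, 2.5% hematocrit final) were exposed to compounds for 72 h at 37 C in 5% CO2, then lysed with SYBR Green buffer overnight at room temperature; parasite DNA fluorescence was normalized to artemisinin and DMSO controls.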

A further assay relates to ATS95. In a few lines: as §1
The subject of a further assay is CP192. Summed up:
as §1

The subject of the next assay is CP201. Summed up: as §1
The subject of a further assay is CP211. In a few lines: as §1
A further assay has as its system CP262. In a few lines:
as §1

In another assay the test system is CP266. In a few lines:
as §1

The test system of a further assay is CP269. In a few lines:
as §1

Another assay has as its system CP286. Summed up: as §1
In another assay the test system is CP291. Summed up:
as §1

The next assay has as its system CP305. Summed up:
as §1

For the next assay, the system named is CP325. In a few lines:
as §1

Another assay deals with DIV30. Summed up: as §1
In another assay the test system is Dd2. In a few lines:
as §1

The subject of a further assay is ICS. Summed up: as §1
A further assay concerns P93_24. Summed up: as §1
In a further assay the test system is PC15. Summed up: as §1
The subject of the next assay is TAB165. Summed up: as §1
The subject of the next assay is DIV14. In a few lines: as §1
The next assay relates to CP260. Summed up:
as §1
Potency means the concentration at half of the fitted maximal effect.

`C[C@H]1CS(=O)(=O)CCN1/N=C\c1ccc([N+](=O)[O-])o1`: the Potency entry in the assay on AA1029, in the assay on ATS95, in the assay on CP192, in the assay on CP201, in the assay with CP211 and in the assay with CP262 was “inactive” each time. Besides, the Potency result with CP266, in the assay with CP269, in the assay with CP286, in the assay with CP291, in the assay on CP305 and in the assay on CP325 was “inactive” in each case. In addition, the Potency result in the assay on DIV30, with Dd2, in the assay with ICS, with P93_24, with PC15 and in the assay on TAB165 was “inactive” in each case.

In the case of `C=C1c2c(Cl)ccc(O)c2C(O)=C2C(=O)[C@@]3(O)C(O)=C(C(N)=O)C(=O)[C@@H](N(C)C)[C@@H]3[C@@H](O)[C@H]12`, the Potency entry in the assay on ATS95, in the assay with CP192, in the assay on CP201, in the assay on CP211, with CP262 and in the assay on CP266 was “inactive” in each case. In addition, the Potency result with CP269, with CP291, with CP305, in the assay with CP325, in the assay on DIV14 and with DIV30 was “inactive” each time. Moreover, the Potency entry in the assay on PC15 is “inactive”. For the same molecule, the Potency in the assay on Dd2 is 2.24 µM (active).

On to `CN(C/C=C\c1ccccc1)Cc1cccc2ccccc12`, for which the Potency result with AA1029, in the assay on ATS95, in the assay on CP192, with CP201, with CP260 and in the assay with CP262 was “inactive” throughout. Besides, the Potency entry in the assay on CP266, in the assay on CP269, in the assay on CP305, with CP325, in the assay with DIV14 and with DIV30 was “inactive” each time. Further, the Potency entry in the assay on Dd2, with P93_24, with PC15 and in the assay with TAB165 was “inactive” throughout. Moreover, the Potency in the assay with ICS was 11.2 µM (active).

For the molecule `O=C1O[C@@H]([C@@H](O)CO)[C@@H](O)[C@H]1O`, the Potency result with AA1029, in the assay with ATS95, with CP192, with CP201, with CP211 and in the assay with CP260 was “inactive” throughout. Also, the Potency result in the assay on CP262, in the assay with CP266, in the assay on CP269, in the assay on CP286, with CP291 and in the assay on CP305 was “inactive” each time. Moreover, the Potency result with CP325, in the assay on DIV14, with DIV30, in the assay with Dd2, in the assay with ICS and in the assay with P93_24 was “inactive” in each case. Also, the Potency entry in the assay on PC15 and with TAB165 was “inactive” throughout.

Consider `CC[C@](C)(CN(C)C)OC(=O)c1ccccc1`, for which the Potency result in the assay on AA1029, in the assay on ATS95, in the assay on CP192, with CP201, in the assay with CP211 and in the assay on CP260 was “inactive” each time. The Potency result with CP262, in the assay on CP266, with CP269, in the assay with CP286, with CP291 and in the assay with CP305 was “inactive” throughout. The Potency result in the assay with CP325, with DIV30, in the assay on ICS, in the assay on PC15 and in the assay with TAB165 was “inactive” throughout. Besides, in the assay with Dd2, the Potency is 5.01 µM (active).

As for `COc1ccc(OC)c([C@H](O)CNC(=O)CN)c1`, the Potency result with AA1029, with ATS95, in the assay on CP192, in the assay on CP201, with CP211 and with CP260 was “inactive” each time. For the same molecule, the Potency result in the assay with CP262, in the assay on CP266, in the assay on CP269, in the assay on CP286, with CP291 and in the assay with CP305 was “inactive” throughout. Also, the Potency entry in the assay with CP325, with DIV14, in the assay with DIV30, in the assay on Dd2, in the assay on ICS and in the assay with P93_24 was “inactive” in each case. The Potency entry in the assay with PC15 and with TAB165 was “inactive” throughout.

`Cc1onc(-c2ccccc2Cl)c1C(=O)N[C@H]1C(=O)N2[C@H]1SC(C)(C)[C@H]2C(=O)O`: the Potency result with AA1029, with ATS95, in the assay on CP192, in the assay with CP201, with CP211 and with CP260 was “inactive” throughout. For the same molecule, the Potency result in the assay with CP262, in the assay with CP269, in the assay on CP286, with CP291, in the assay on CP305 and with CP325 was “inactive” in each case. Besides, the Potency entry with DIV14, in the assay on DIV30, in the assay with Dd2, in the assay with ICS, in the assay on P93_24 and with PC15 was “inactive” each time. In addition, the Potency result with TAB165 is “inactive”.

For the molecule `Cc1ccc2c(c1)c1c3n2CCN[C@H]3CCC1`, the Potency result with ATS95, with CP192, in the assay with CP201, with CP211, in the assay with CP260 and in the assay with CP262 was “inactive” throughout. Also, the Potency entry in the assay on CP266, in the assay with CP269, in the assay on CP291, in the assay with CP305, in the assay with CP325 and with P93_24 was “inactive” throughout. Moreover, the Potency with DIV14 was 6.01 µM (active).

Take `CCCCC[C@H](O)/C=C\[C@H]1[C@H](C/C=C\CCCC(=O)O)[C@@H](O)C[C@H]1O` (tested in a mixture with another compound): the Potency entry in the assay on AA1029, in the assay on ATS95, in the assay with CP192, with CP201, in the assay with CP211 and in the assay on CP260 was “inactive” in each case. The Potency entry in the assay on CP262, with CP266, in the assay with CP269, with CP286, in the assay with CP291 and in the assay with CP305 was “inactive” each time. The Potency entry in the assay on CP325, in the assay on DIV14, in the assay with DIV30, with Dd2, with ICS and in the assay with P93_24 was “inactive” each time. Moreover, the Potency result with PC15 and in the assay with TAB165 was “inactive” in each case.

On to `CC(=C(CCOP(=O)(O)O)SC(=O)c1ccccc1)N(C=O)Cc1cnc(C)nc1N`, for which the Potency entry in the assay with AA1029, in the assay with ATS95, in the assay on CP192, with CP201, in the assay on CP211 and in the assay with CP260 was “inactive” each time. Besides, the Potency result in the assay on CP262, in the assay with CP266, with CP269, in the assay with CP286, in the assay on CP291 and with CP305 was “inactive” each time. In addition, the Potency entry with CP325, in the assay with DIV14, with DIV30, with Dd2, with ICS and with P93_24 was “inactive” throughout. The Potency result in the assay on PC15 and in the assay on TAB165 was “inactive” in each case.

For `O=C(N/N=C\c1ccc([N+](=O)[O-])o1)c1ccc(O)cc1`, the Potency with AA1029 was 3.98 µM (active); in the assay on ATS95, 3.16 µM (active); in the assay on CP201 it was 5.73 µM (active); in the assay with CP211 it was 5.73 µM (active); in the assay on CP260 it was 2.51 µM (active); in the assay on CP269, 4.55 µM (active). Further, the Potency is 2.51 µM (active) with CP286; 4.55 µM (active) with CP291; 2.56 µM (active) with CP305; 3.22 µM (active) in the assay with DIV14; 5.1 µM (active) in the assay with DIV30; 3.55 µM (active) with Dd2. Moreover, the Potency was 1.41 µM (active) in the assay on ICS, 2.82 µM (active) with P93_24, 2.82 µM (active) in the assay with PC15 and 3.16 µM (active) in the assay on TAB165.

In the case of `CC(C)(C)NC[C@@H](O)COc1ccccc1C1CCCC1`, the Potency with AA1029 is 2.82 µM (active); in the assay with ATS95 it was 3.55 µM (active); with CP192, 6.42 µM (active); in the assay with CP260 it was 3.16 µM (active); in the assay on CP269, 5.73 µM (active); with CP286 it was 3.55 µM (active). The Potency in the assay with CP291 was 4.05 µM (active); in the assay on CP325, 4.55 µM (active); in the assay with DIV14 it was 2.03 µM (active); in the assay on DIV30, 5.73 µM (active); in the assay on Dd2, 1.58 µM (active); with ICS, 1.41 µM (active). Moreover, the Potency in the assay with P93_24 was 2.24 µM (active); in the assay with PC15 it was 2.51 µM (active); with TAB165, 3.55 µM (active).
